# Source: paper PMC4336329 (PLoS ONE, 2015)
# Out of some 310,000 compounds screened, about 14,000 (4.5%) showed an effect of 50% or more. Effects have a minus sign here. The sample holds strong results, similar compounds and a random draw of the others, so the mix is not that of the screen.
# Molecular target: human ether-à-go-go-related gene (hERG) potassium channel (human, UniProt Q12809)
# Test: primary screen, population patch clamp on CHO cells stably expressing hERG; higher = less effect of the substance
# 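Note: peak tail current of the secondary pulse compared with the same well before compound.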
# human ether-à-go-go-related gene (hERG) potassium channel, sequence (Q12809 whole entry, looked up): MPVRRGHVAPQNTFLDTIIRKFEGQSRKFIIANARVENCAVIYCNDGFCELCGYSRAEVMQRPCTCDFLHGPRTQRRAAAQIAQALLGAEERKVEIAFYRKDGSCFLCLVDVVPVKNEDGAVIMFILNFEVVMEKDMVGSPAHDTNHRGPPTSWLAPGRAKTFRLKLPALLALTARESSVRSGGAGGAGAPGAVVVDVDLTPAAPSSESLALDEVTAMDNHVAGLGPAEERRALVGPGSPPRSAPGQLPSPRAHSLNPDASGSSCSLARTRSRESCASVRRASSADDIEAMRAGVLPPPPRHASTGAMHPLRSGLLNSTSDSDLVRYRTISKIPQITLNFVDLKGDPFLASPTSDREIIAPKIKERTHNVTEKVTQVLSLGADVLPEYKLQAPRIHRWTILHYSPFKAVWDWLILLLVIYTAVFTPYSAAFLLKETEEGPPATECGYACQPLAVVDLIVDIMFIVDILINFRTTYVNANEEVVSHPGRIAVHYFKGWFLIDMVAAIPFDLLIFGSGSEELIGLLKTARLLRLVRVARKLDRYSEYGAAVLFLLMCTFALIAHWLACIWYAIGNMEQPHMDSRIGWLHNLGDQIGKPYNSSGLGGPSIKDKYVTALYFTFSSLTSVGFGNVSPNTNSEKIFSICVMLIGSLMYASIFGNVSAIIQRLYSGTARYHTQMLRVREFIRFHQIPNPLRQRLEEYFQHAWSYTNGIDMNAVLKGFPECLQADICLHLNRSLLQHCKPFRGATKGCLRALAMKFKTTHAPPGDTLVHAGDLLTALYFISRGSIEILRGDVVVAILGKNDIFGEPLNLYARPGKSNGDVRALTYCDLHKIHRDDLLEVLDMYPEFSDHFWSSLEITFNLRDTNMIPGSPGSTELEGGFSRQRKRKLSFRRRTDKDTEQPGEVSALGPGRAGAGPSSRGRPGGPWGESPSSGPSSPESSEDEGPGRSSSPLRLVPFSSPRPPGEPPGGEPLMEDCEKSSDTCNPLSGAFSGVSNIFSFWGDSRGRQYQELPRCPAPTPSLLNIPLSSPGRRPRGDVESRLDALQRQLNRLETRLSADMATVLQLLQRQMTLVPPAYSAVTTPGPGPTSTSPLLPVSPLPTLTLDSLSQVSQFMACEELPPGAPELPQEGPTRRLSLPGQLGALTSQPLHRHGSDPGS
row,Structure (SMILES),"hERG current change (%, negative = inhibition) at 10uM [%]"
1,CCOc1ccc(C(=O)Nc2ccc3c(c2)OCCO3)cc1,-1.74
2,COc1ccc2c(c1OC)C(=O)OC2C1c2c(cc3c(c2OC)OCO3)CCN1C.Cl (stereo not shown),-1.88
3,COc1ccc(S(=O)(=O)N2CCN(CC(=O)Nc3ccccc3Cl)CC2)cc1,-1.6
4,CC1(CC(=O)N/N=C/c2ccc(OCc3ccc(Cl)cc3Cl)cc2)OCCCO1,5.38
5,CC(=O)c1ccc(-c2ccc(C(=O)NC3CCCCCC3)o2)cc1,26
6,COC(=O)c1cc(NC2c3ccccc3C(=O)N2c2ccc(Cl)cn2)cc(C(=O)OC)c1 (stereo not shown),19.5
7,CCN(CC)/C(=N\S(=O)(=O)c1ccc(F)cc1)c1ccccc1,8.34
8,Cc1cc(=O)n2nc(N3CCC(C(=O)NCc4ccc(F)cc4)CC3)sc2n1,-55.5
9,O=C(Nc1nnc(SCC(=O)N2CCCCC2)s1)c1cccs1,4.86
10,CC1CC(C)CN(CC(=O)NC(c2ccccc2)c2ccccc2)C1.O=C(O)C(=O)O (stereo not shown),-68.4
11,CCOC(=O)c1sc(NC(=O)CCN2CCCCCC2)c(C(=O)OCC)c1C,-24.7
12,CCCCOC(=O)Nc1ccc(C(=O)OCCC)cc1,-12.9
13,CNc1nc(C)c(C(=O)OCc2ccccc2)s1,15.9
14,COc1cccc(CNCCO)c1OCc1ccccc1.Cl,-1.31
15,CC1(C)c2cc(O)ccc2OC1N1CCOCC1 (stereo not shown),13.6
16,CC(C)c1ccc(CN(C)CC(O)c2ccccc2)cc1.O=C(O)C(=O)O (stereo not shown),-18.9
17,CC(C(=O)N1CCCc2c1c(=O)oc1ccc(O)cc21)N1CCc2ccccc2C1 (stereo not shown),-56.5
18,CC(NC(=O)NC1CCCCC1)C(c1cccs1)N1CCN(Cc2ccccc2)CC1 (stereo not shown),-56.7
19,Oc1oc(-c2ccccc2)nc1/C=N/c1nccs1,13.1
20,COc1ccc(C(=O)N(C)CCCC2CCCC2)cc1OC1CCN(C(C)=O)CC1,-32.2
21,CCn1c(NCc2ccc3c(c2)OCO3)nc2ccccc21,-38.5
22,O=C(N/C(=C\c1ccc([N+](=O)[O-])cc1)C(=O)N1CCCCC1)c1ccccc1Br,-59.4

row,Structure (SMILES),"hERG current change (%, negative = inhibition) at 10uM [%]"
1,COc1ccc(S(=O)(=O)N2CCN(CC(=O)NC3CCCC3)CC2)cc1,0.823
2,Cc1cc2oc(C(=O)NC3CCS(=O)(=O)C3)c(C)c2cc1C (stereo not shown),2.69
3,O=C1COc2ccc(N3C(=O)c4ccccc4C3=O)cc2N1,27.5
4,CCCN(C(=O)CCOc1ccc(C(C)(C)C)cc1)c1c(N)n(Cc2ccccc2)c(=O)[nH]c1=O,29.7
5,COc1ccccc1/C=C1\SC(=O)N(CC(=O)N(C)C2CCS(=O)(=O)C2)C1=O (stereo not shown),11.5
6,O=C(NCCc1ccc(Cl)cc1)c1ccc(CS(=O)Cc2ccccc2Cl)o1 (stereo not shown),-30
7,Cc1ccccc1OS(=O)(=O)c1cn(C)c(=O)n(C)c1=O,11.4
8,COc1ccccc1NC(=S)N(CCN1CCCCCC1)Cc1cccs1,-55.3
9,CC12CCC(=O)N1C(C(=O)OCC(=O)Nc1cc(S(=O)(=O)N3CCCCC3)ccc1Cl)CS2 (stereo not shown),-48.2
10,O=C(Nc1ccc(Cl)cc1F)c1cc(S(=O)(=O)N2CCCCC2)ccc1F,-0.146
11,COc1cccc(NC(=O)NCc2ccc(F)cc2)c1,-5.73
12,COC(=O)C1=C(C)Nc2c(c(=O)n(C)c(=O)n2C)C1c1cccnc1 (stereo not shown),-2.61
13,Cc1nc2cc(NS(=O)(=O)c3ccccc3)ccc2n1C,9.21
14,CCNS(=O)(=O)c1ccc(CCC(=O)NCc2ccccn2)cc1,13.5
15,Cc1occc1-c1nnc(SCC(=O)N2CCN(c3ccccc3F)CC2)n1C,4.99
16,CC(=O)N1CCN(C(=S)c2cccc([N+](=O)[O-])c2)CC1,8.96
17,Cn1c(CN2CCCCC2)nc2cc(NC(=O)c3ccc(F)cc3)ccc21,-54.2
18,COc1ccc(C(CNC(=O)c2ccco2)N2CCCC2)cc1 (stereo not shown),-7.05
19,CCCCNC(=O)C1CCN(C/C(C)=C/c2ccccc2)CC1.O=C(O)C(=O)O,-63
20,CCOc1ccc(-c2cc(C)[n+](CCO)c(-c3ccc(OCC)cc3)c2)cc1.[O-][Cl+3]([O-])([O-])[O-],-62.6
21,CCCN(N=Nc1cccc([N+](=O)[O-])c1)c1cccc([N+](=O)[O-])c1,3.14
22,O=C(CN1CCN(c2ccccn2)CC1)Nc1cccc(F)c1,5.56

row,Structure (SMILES),"hERG current change (%, negative = inhibition) at 10uM [%]"
1,NC(=O)COC(=O)c1c2c(nc3ccccc13)CCC2,9.85
2,COc1cccc(CN2CCN(C(=O)c3cc(-c4ccncc4)nc4ccc(C)cc34)CC2)c1,-71
3,N#Cc1nc(-c2ccc(OCc3ccccc3Cl)cc2)oc1NCCCn1ccnc1,-13
4,Cc1ccc(C)c(-n2c(=O)c(C#N)cc3c(=O)n4ccccc4nc32)c1,30.5
5,COc1ccc(CN2CCN(C3CCSCC3)CC2CCO)c(C)c1C (stereo not shown),-51.1
6,COc1cccc(CC2(CO)CCN(S(=O)(=O)c3ccc(OC)cc3OC)CC2)c1,-10.7
7,Cc1ccsc1C(=O)N1CCCC(CCC(=O)NCc2ccccc2F)C1 (stereo not shown),-7.46
8,COc1ccc(C(=O)Nc2ccc(C(=O)N3CCCC3)cc2)cc1[N+](=O)[O-],-33.2
9,Cc1ccc(/C=C(\NC(=O)c2ccccc2)C(=O)NCC2CCCO2)o1 (stereo not shown),-5.4
10,CCCn1c2c(c(O)c(C(=O)NCc3ccccc3)c1=O)CCCC2,17
11,CC(C)OCC(O)CN1CCNCC1.Cl (stereo not shown),11.6
12,COc1ccc(CNC(=O)C2=CC(c3ccc(OC)cc3)=NS(=O)(=O)N2C)cc1,-54.5
13,S=C1NC[C@H](Cc2ccccc2)N1CCCCC1CCCCC1,4.71
14,COc1cc(C(=O)NC(=S)Nc2ccc3c(c2)OCO3)cc(OC)c1OC,12.1
15,O=C(c1ccco1)N1CCN(Cc2nnc(-c3cccc(Cl)c3)o2)CC1,-45.9
16,COc1ccc(-c2nc(CSCC(=O)NC3CCN(Cc4ccccc4)CC3)c(C)o2)cc1OC,-40.9
17,CC(C)c1nc2cc(Cl)ccc2n(Cc2ccccc2)c1=O,24.6
18,COc1ccc(OC)c(-c2csc(NC(=O)CN3C(=O)C4CCCCC4C3=O)n2)c1 (stereo not shown),-0.554
19,O=C(CN1CCN(Cc2ccccc2)CC1)c1c[nH]c2ccccc12,-56.5
20,CCN1C(=O)N(c2ccc(Cl)cc2)C(C)=CC1(C)C,6.6
21,O=C(CSc1nnc(-c2ccco2)o1)NCC(=O)c1ccccc1,-4.72
22,CCOc1ccc(NC(=O)CN2CCN(Cc3c(F)cccc3F)CC2)cc1,-75.3

row,Structure (SMILES),"hERG current change (%, negative = inhibition) at 10uM [%]"
1,Cc1nc(-n2nnc3cc(C)c(C)cc32)c2c3c(sc2n1)CCCC3,-1.48
2,CC(Sc1nc2cc([N+](=O)[O-])ccc2n1-c1cccc(C(F)(F)F)c1)C(=O)NC(N)=O (stereo not shown),13.6
3,O=S(=O)(c1ccc(Br)s1)N1CCN(c2ncccn2)CC1,-3.42
4,C/C(=N\NC(=O)CNC(=O)C1COc2ccccc2O1)c1ccc(Cl)cc1 (stereo not shown),-17.6
5,Cc1ccc(NC(=O)CCNS(=O)(=O)c2ccccc2)c(C(=O)c2ccccc2)c1,-20.4
6,CN(Cc1ccccc1)C(=O)CCC1CCN(C(=O)c2ccccc2C(F)(F)F)CC1,8.38
7,COCCN1CCN(c2c(C)c(C)nc3cc(-c4cccc(OC)c4)nn23)CC1,-15.6
8,CCOc1cc(CNc2ncc(-c3ccc(OC)cc3)n2C)ccc1O.O=C(O)C(=O)O,-48.3
9,COc1ccc(C(=O)Nc2ccccc2C(=O)NCC2CCCO2)cc1 (stereo not shown),4.28
10,COc1ccc(OCC(=O)c2c(O)c3ccccc3oc2=O)cc1,-12.4
11,O=S(=O)(c1ccc(OCC(O)CN2CCC(Cc3ccccc3)CC2)cc1)N1CCOCC1 (stereo not shown),-44.4
12,N#Cc1nc(-c2ccco2)oc1N1CCN(c2cccc(Cl)c2)CC1,-16.1
13,COc1ccc2cc(CCNC(=O)c3ccco3)c(=O)[nH]c2c1,-2.81
14,COc1cc(-c2noc(C)c2/C=C/c2cccc([N+](=O)[O-])c2)cc(OC)c1OC,-2.59
15,COc1cc2c(cc1OC)C(c1cccs1)N(C(=O)C(C)C)CC2 (stereo not shown),-19.2
16,Cc1ccc(S(=O)(=O)N2CCN(CC(=O)N/N=C/c3ccccc3OCC(=O)O)CC2)cc1,10.5
17,CN1CCCC2(CCCN(Cc3nc(Cc4cccc(C(F)(F)F)c4)no3)C2)C1 (stereo not shown),-45.2
18,COc1cccc(-c2nc(CS(=O)(=O)CC(=O)NCCCN3CCc4ccccc4C3)c(C)o2)c1,-71.6
19,CCOc1ccc(-c2nnn(CC(=O)N3CCCC3)n2)cc1OCC,13.8
20,Cc1ccc(-c2noc(CSc3nnc(-c4ccccc4)n3C)n2)cc1,-3.5
21,Cc1cccc(N2CN(Cc3cccnc3)CNC2=S)c1,-3.28
22,COc1ccc(C(=O)NC2CC(C)(C)Cc3c2cnn3-c2ccccc2C)o1 (stereo not shown),-30.5
